This is an account of results in PubChem BioAssay (NCI).

About 83,000 compounds went through this panel and 20% of them were active in at least one assay; those are over-represented in the sample as a whole.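 48-hour exposure, single concentration, 96-well plates; percent growth endpoint where 0 means no net growth. Active: below 10.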 Unmarked numbers belong to inactive results. Calls of active or inactive are those of the source.

What all share (experiment): NCI-60 one-dose screen, 48 h (100 = growth as untreated, 0 = no growth, -100 = all killed)
For one assay, the system named is T-47D breast. The following applies: 10 µM unless noted.
The next assay relates to BT-549 breast. The following applies: 10 µM unless noted.
For a further assay, the system named is MDA-MB-435 melanoma. The following applies: 10 µM unless noted.
The next assay concerns SW-620 colon. The following applies: 10 µM unless noted.
A further assay has as its system MCF7 breast. The following applies: 10 µM unless noted.
The subject of the next assay is HCT-116 colon. The following applies: 10 µM unless noted.
For another assay, the system named is HCC-2998 colon. The following applies: 10 µM.
In another assay the test system is KM12 colon. The following applies: 10 µM unless noted.

`CC1(O)CCC(Nc2cc(-c3ccc(C(F)(F)F)cc3)c(C#N)c3nc4ccccc4n23)CC1` (stereo not given): the growth is 53% in the assay on T-47D breast; 38.2% in the assay on BT-549 breast; 64.7% in the assay on MDA-MB-435 melanoma; 90.5% in the assay with SW-620 colon; 43.9% in the assay on MCF7 breast; 53.6% in the assay on HCT-116 colon. In addition, the growth was 86.5% in the assay with HCC-2998 colon and 68.7% in the assay with KM12 colon.

For `C=C1C(=O)O[C@H]2[C@H]1CC/C(CNC(=O)c1cc3cc(OC)ccc3[nH]1)=C\CC[C@@]1(C)O[C@@H]21`, the growth is -46.3% (active) in the assay on T-47D breast; -68.1% (active) with BT-549 breast; -48.1% (active) in the assay on MDA-MB-435 melanoma; -72.3% (active) with SW-620 colon; -29.6% (active) in the assay on MCF7 breast; -81.3% (active) with HCT-116 colon. Also, the growth in the assay with HCC-2998 colon is -90.3% (active); in the assay on KM12 colon, 25.4%.

With `CC(C)(C)c1nc(-c2cccc(NS(=O)(=O)c3c(F)cccc3F)c2F)c(-c2ccnc(N)n2)s1`, the growth in the assay on T-47D breast is 92.6%; with BT-549 breast, 118%; in the assay with MDA-MB-435 melanoma it was 87.3%; in the assay with SW-620 colon, 73.3%; in the assay with MCF7 breast, 79.7%; in the assay with HCT-116 colon it was 48.1%. Moreover, the growth in the assay with HCC-2998 colon is 85.1%; in the assay with KM12 colon it was 44.6%.

On to `Cc1cc2c(F)c(Oc3ncnn4cc(OC[C@@H](C)OC(=O)[C@H](C)N)c(C)c34)ccc2[nH]1`, for which the growth in the assay on T-47D breast is 70.5%; in the assay with BT-549 breast, 80.8%; with MDA-MB-435 melanoma it was 28.6%; with SW-620 colon it was 20.3%; in the assay on MCF7 breast, 39.6%; in the assay on HCT-116 colon, 19.3%. For the same compound, the values for the growth in the assay with HCC-2998 colon and in the assay on KM12 colon were 37.5% and 35.1%, respectively.

For `CCN(CC)CCCC(C)Nc1cc(-c2ccc(C(F)(F)F)cc2)c(C#N)c2nc3ccccc3n12` (stereo not given), the growth with T-47D breast is -8.16% (active); with BT-549 breast it was -10.7% (active); in the assay on MDA-MB-435 melanoma, -64.8% (active); in the assay on SW-620 colon, 12.2%; in the assay with MCF7 breast, 14.1%; in the assay on HCT-116 colon it was 3.28% (active). The values for the growth in the assay with HCC-2998 colon and in the assay on KM12 colon were 16.6% and 36.5%, respectively.

Consider `NS(=O)(=O)c1ccc(CCN2C(=O)/C(=C\c3ccc(Cl)cc3)C=C2c2ccc3ccccc3c2)cc1`, for which the growth in the assay with T-47D breast is 71.8%; with BT-549 breast, 95.1%; in the assay with MDA-MB-435 melanoma, 97%; with SW-620 colon, 106%; with MCF7 breast, 90.6%; in the assay on HCT-116 colon, 89.5%. In addition, the figures for the growth with HCC-2998 colon and with KM12 colon were 94.8% and 93%, respectively.

As to `N#CC[C@H](C1CCCC1)n1cc(-c2ncnc3[nH]ccc23)cn1`, the growth was 72% in the assay on T-47D breast; 77.9% in the assay with BT-549 breast; 69.8% in the assay on MDA-MB-435 melanoma; 73.2% in the assay on SW-620 colon; 41.5% in the assay with MCF7 breast; 39.4% in the assay on HCT-116 colon. Also, the growth in the assay with HCC-2998 colon is 85.8%; in the assay with KM12 colon, 19.1%.

Consider `CC1CCC(n2cnc3c(Cl)ncnc32)O1` (stereo not given), for which the growth in the assay with T-47D breast is 91.1%; in the assay on BT-549 breast, 89.6%; in the assay on MDA-MB-435 melanoma, 99.6%; with SW-620 colon it was 106%; in the assay with MCF7 breast, 90.1%; with HCT-116 colon, 89.3%. Also, the figures for the growth in the assay with HCC-2998 colon and with KM12 colon were 103% and 106%, respectively.

`CC[n+]1c(/C=C/C=C2\N(C)c3ccccc3C2(C)C)sc2ccccc21`: the growth in the assay with T-47D breast is 4.61% (active); with BT-549 breast it was -2.69% (active); in the assay on MDA-MB-435 melanoma, 4.07% (active); in the assay on SW-620 colon, 17%; with MCF7 breast, -26.9% (active); in the assay on HCT-116 colon it was 7.25% (active). The growth was 32.2% in the assay on HCC-2998 colon and 3.17% (active) in the assay on KM12 colon.

Take `CCCCn1c(C)nc2ccc(Nc3nc(N4CCN(C)CC4)nc4nc[nH]c34)cc21`: the growth in the assay with T-47D breast is 80.3%; with BT-549 breast it was 97.5%; in the assay with MDA-MB-435 melanoma it was 94.3%; in the assay with SW-620 colon, 91.8%; in the assay with MCF7 breast it was 83%; in the assay with HCT-116 colon it was 75.8%. Moreover, the growth in the assay with HCC-2998 colon is 83.6%; in the assay on KM12 colon, 93.6%.

For the compound `O=CC(OC(=O)c1ccccc1)C(OC(=O)c1ccccc1)C(COC(c1ccccc1)(c1ccccc1)c1ccccc1)OC(=O)c1ccccc1` (stereo not given), the growth is 25.6% in the assay with T-47D breast; 65.6% with BT-549 breast; 45.7% in the assay with MDA-MB-435 melanoma; -37.6% (active) with SW-620 colon; 36.6% in the assay on MCF7 breast; 7.51% (active) with HCT-116 colon. The growth is 96.6% with HCC-2998 colon and 61% in the assay with KM12 colon.

Consider `CCc1nc2cc(/C=C/C(=O)NO)c(F)cc2c(=O)n1CCc1ccccc1`, for which the growth with T-47D breast is -0.665% (active); in the assay on BT-549 breast, 15.7%; in the assay with MDA-MB-435 melanoma, 18.2%; in the assay with SW-620 colon it was 18.4%; in the assay with MCF7 breast it was 12.3%; in the assay with HCT-116 colon, 5.15% (active). In addition, the growth in the assay on HCC-2998 colon was 37.3%; in the assay with KM12 colon, 15.5%.

`N[C@@H]1CCCN(c2c(/C=C3\SC(=O)NC3=O)cccc2-c2ccccc2)C1`: the growth was 25.7% with T-47D breast; 0.186% (active) in the assay on BT-549 breast; 56.7% with MDA-MB-435 melanoma; 60.3% in the assay with SW-620 colon; 45.3% in the assay with MCF7 breast; 50.6% in the assay with HCT-116 colon. The growth in the assay with HCC-2998 colon is 74.8%; in the assay on KM12 colon it was 60.3%.

In the case of `CCc1nc2ccc(Cc3ccc(C(=O)NO)cc3)cc2c(=O)n1CCc1ccccc1`, the growth in the assay on T-47D breast was -7.19% (active); in the assay with BT-549 breast it was -31.2% (active); in the assay on MDA-MB-435 melanoma, -73.7% (active); in the assay on SW-620 colon, -27.2% (active); in the assay with MCF7 breast, 4.69% (active); with HCT-116 colon, -55% (active). Also, the figures for the growth in the assay with HCC-2998 colon and in the assay with KM12 colon were -74.8% (active) and -58.9% (active), respectively.

Consider `C1=C\COCc2cc(ccc2OCCN2CCCC2)Nc2nccc(n2)-c2cccc(c2)COC/1`, for which the growth is -23.5% (active) with T-47D breast; 21.9% with BT-549 breast; -54.6% (active) with MDA-MB-435 melanoma; 3.2% (active) in the assay with SW-620 colon; -25.1% (active) in the assay on MCF7 breast; 1.18% (active) with HCT-116 colon. For the same compound, the growth with HCC-2998 colon was -16.4% (active); in the assay with KM12 colon, -9.97% (active).
